# High-throughput results (PubChem)
# TDP1 cell noCPT: qHTS for Inhibitors of human tyrosyl-DNA phosphodiesterase 1 (TDP1): qHTS in cells in absence of CPT; DT40 Tdp1-/- hTDP1 cells, no CPT, ATP luminescence, 48 h; Potency, µM (doses to about 46.2 µM), actives largely listed as inhibitors; 420,000 tested, 15% active; also: nearly all actives have a fitted effect of over 55% in size
#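 Camptothecin absent (DMSO only). Human TDP1-complemented DT40 knockout cells, 400 cells/well, 37 °C for minimum 48 hr; ATP measured via CellTiter-Glo, 30 min dark incubation, luminescence.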
# KB-V1 cytotox: qHTS assay for MDR1-selective chemotherapeutics: Primary screen using the drug-selected MDR subline cells KB-V1 | KB-V1 MDR cells viability, CellTiter-Glo, 72 h | Potency, µM (doses to about 46.1 µM), usual class: cytotoxic | 400,000 tested, 3.4% active; also: nearly all actives have a fitted effect of over 60% in size
#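 Potencies derive from concentration-effect curves fitted to normalized luminescence (CellTiter-Glo) of KB-V1 cells treated for 72 h at 37 degrees C in phenol-red-free DMEM containing 10% FBS.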
# HT1080-NT tox: qHTS for induction of synthetic lethality in tumor cells producing 2HG: qHTS for the HT-1080-NT fibrosarcoma cell line. HT-1080-NT fibrosarcoma viability, CellTiter-Glo ATP luminescence, 48 h. Potency, µM (series often up to 46.1 µM), hits mostly cytotoxic. 360,000 tested, 1.6% active;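 also: NT is the 2HG producing partner of a matched IDH1 knockdown line; nearly all actives have a fitted effect of over 55% in size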
#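 Viability by CellTiter-Glo luminescence after 48 h compound exposure at 37C of HT-1080-NT cells (750/well, RPMI, 5% FBS). % activity scaled between DMSO wells and medium-only wells, then curve-fitted and categorized by curve class.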
# HT1080 IDH1KD tx: qHTS for induction of synthetic lethality in tumor cells producing 2HG: qHTS for the HT-1080-IDH1KD cell line; HT-1080 IDH1 knockdown viability, ATP luminescence, 48 h; 360,000 tested, 2% active; Potency, µM (highest dose often 46.1 µM), most hits filed as cytotoxic
#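 Using the IDH1-knockdown HT-1080 line run in the same batch and compound series as the NT line, viability after 48 h at 37 °C was determined by CellTiter-Glo luminescence and expressed as % activity.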
# TDP1 cell CPT: qHTS for Inhibitors of human tyrosyl-DNA phosphodiesterase 1 (TDP1): qHTS in cells in presence of CPT; 420,000 tested, 12% active; Potency, µM (highest dose often 46.2 µM), most hits filed as inhibitors; AID 686979, 2013; chicken DT40 Tdp1-/-;hTDP1 cells + 20 nM CPT, ATP luminescence, 48 h; also: nearly all actives have a fitted effect of over 55% in size
#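 Cell growth measured by CellTiter-Glo luminescence after a minimum 48 h, 37 C compound exposure with 20 nM CPT in Tdp1-knockout DT40 cells stably expressing hTDP1, seeded 400/well; qHTS titration format.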
# KB-3-1 cytotox: qHTS assay for MDR1-selective chemotherapeutics: Primary screen using the parental adenocarcinoma cell KB-3-1; KB-3-1 viability, CellTiter-Glo ATP luminescence, 72 h; Potency, µM (top dose mostly 46.1 µM), actives largely listed as cytotoxic; 400,000 tested, 1.4% active; AID 1347075, 2019; also: nearly all actives have a fitted effect of over 60% in size
#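 Cytotoxicity in the drug-sensitive parental line KB-3-1 was scored as loss of CellTiter-Glo luminescence following 72 h incubation with compound. Values come from curve fitting of normalized concentration-response data.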
# Hits are given with their value; - = inactive; ? = inconclusive; . = no result given; [ ] = dose if it differs, or a comment. Only some compounds are listed: those with a hit (about 19% of all), similar ones and a draw of the others. Calls follow the shape of the dose curve; as a rule, active = well fitted curve in the direction sought with a large enough effect; inconclusive = small, poorly fitted or top-dose-only effect, or another doubt; inactive = no such curve, though single readings can be large; an effect the other way counts as inactive or inconclusive.
SMILES,TDP1 cell noCPT,KB-V1 cytotox,HT1080-NT tox,HT1080 IDH1KD tx,TDP1 cell CPT,KB-3-1 cytotox
CN(C)C(CNC(=O)c1cccc(S(=O)(=O)NCc2ccccc2)c1)c1ccccc1 (stereo unspecified),?,-,-,-,?,-
O=S1(=O)[C@H]2C[C@@H]3C=C[C@@]2(CN1Cc1ccc(F)cc1)O3,-,-,-,-,?,-
O=C(NNc1ccccc1F)c1sccc1Cl,?,.,?,?,-,.
O=C(NC1CCCC1)C(c1ccncc1)N(Cc1ccco1)C(=O)c1ccc(-c2ccccc2)[nH]1 (stereo unspecified),16µM,21µM,?,15µM,23µM,?
COc1ccc(S(=O)(=O)Nc2ccc3c(c2)C(=O)N([C@H](C)CO)C[C@H](C)[C@@H](CN(C)C(=O)Nc2c(C)noc2C)O3)cc1,-,-,-,-,-,-
CCOc1ccc(-n2c(SCC(=O)Nc3ccc(F)cc3)nc3c([nH]c4ccccc43)c2=O)cc1,?,?,.,.,?,-
CC1(C)CC(=O)C2=C(C1)OC(N)=C(C#N)C2c1cccs1 (stereo unspecified),?,-,-,-,-,-
COc1ccc(OC)c(C(O)c2ncc(-c3cccc4ccccc34)[nH]2)c1 (stereo unspecified),26µM,-,-,-,18µM,-
CCCn1c(C)cc(=O)c2cc(NC(=O)c3ccccn3)ccc21,14.6µM,?,-,-,?,-
CCN(CC1CCCO1)C(=O)c1cc(COc2cc(C)c(Cl)c(C)c2)on1 (stereo unspecified),?,-,-,-,?,-
Fc1ccccc1-c1nc(N2CCN(c3cccc(Cl)c3)CC2)c2ccccc2n1,23.1µM,-,.,.,13µM,?
COc1cccc(S(=O)(=O)Nc2ccc(C(=O)N3CCOCC3)cc2)c1,-,?,-,-,-,-
CC1OC(n2cc(F)c(=O)[nH]c2=O)C(O)C1O (stereo unspecified),3.7µM,.,.,.,6.5µM,.
COc1cc(C2CC(c3cccs3)=NN2C(=O)CCl)ccc1OC(F)F (stereo unspecified),4.1µM,15µM,1.6µM,2.6µM,4.6µM,?
CCOC(=O)c1ccc(NC(=O)COCc2cc(-c3ccc4c(c3)OCO4)on2)cc1,-,-,.,.,-,-
CC(CNCCCn1ccc(NC(=O)OCc2ccccc2)nc1=O)c1ccccc1 (stereo unspecified),?,-,-,-,23µM,-
COc1cc(OC)c(OC)cc1/C=N/NC(=O)CCc1c(C)n[nH]c1C,?,-,-,-,-,-
Cc1ccc(CNC(=O)C2CC(c3cccc(F)c3)=NO2)cc1 (stereo unspecified),-,?,-,-,-,-
CCCS(=O)(=O)c1c(S(=O)(=O)CCC)c2cc(C(C)(C)C)ccn2c1C(=O)c1ccccc1,16µM,-,.,.,18µM,-
COc1ccc(NC(=O)CSc2ncccc2C(=O)OC(C)C)cc1OC,12µM,-,?,-,12µM,-
Cc1ccc(C#N)c(SCc2ccccc2F)n1,-,-,-,-,-,-
CC1(C(=O)Nc2ccc3c(c2)OCCO3)CCN1C(=O)c1cccc(F)c1 (stereo unspecified),-,-,-,-,-,-
Cc1ccccc1C(=O)Nc1ccnn1C1CCN(Cc2ccccn2)CC1,-,.,-,-,-,.
CCCS(=O)(=O)N1CCN(Cc2ccc3c(c2)c2ccccc2n3CC)CC1,?,-,?,?,20.6µM,-
Cc1nn(-c2ccccc2)c2c1P(=O)(O)/C(=C1\N(C)c3ccccc3C1(C)C)C=N2,-,-,-,-,-,-
SMILES,TDP1 cell noCPT,KB-V1 cytotox,HT1080-NT tox,HT1080 IDH1KD tx,TDP1 cell CPT,KB-3-1 cytotox
CCCn1cc(S(=O)(=O)c2ccc(CC)cc2)c(=O)c2cc(F)c(N3CCN(C)CC3)cc21,26µM,-,.,.,16µM,-
COc1ccc(CCNC(=O)c2cc(C(=O)c3cc(Cl)ccc3O)cn(CCc3ccc(OC)cc3)c2=O)cc1,10µM,2.6µM,-,-,10µM,-
CCOC(=O)CC1C(=O)NCCN1C(=O)c1cccc(OC)c1 (stereo unspecified),-,-,-,-,-,-
COC(=O)c1ccc(=O)n(CC(=O)c2ccc(Cl)cc2)c1,-,-,-,-,-,-
COc1ccc(Cc2c(-c3ccc(C)cc3)nc3c4ccccc4ccn23)c(C)c1,?,-,-,-,?,-
COc1ccccc1NC(=O)c1nnn(CC(=O)Nc2cccc(SC)c2)c1N,-,-,-,-,-,?
CCCCC(=O)Nc1ccc(Br)cn1,-,-,-,-,-,-
Cc1ccc(S(=O)(=O)CCSc2n[nH]c(=O)n2-c2ccc3c(c2)OCCO3)cc1,20.6µM,-,-,-,?,-
CCCCOc1ccc(C(=O)NNC(=S)NC(=O)CC)cc1,2.6µM,?,?,?,4.6µM,?
Cc1ccc(-c2nnn(CC(=O)N(c3cccc(F)c3)C(C(=O)NC3CCCC3)c3ccco3)n2)o1 (stereo unspecified),16.4µM,-,?,2.82µM,20.6µM,-
CCOC(=O)c1c(C)[nH]c(C(=O)OCC(=O)Nc2cc(C)ccc2OC)c1C,4.1µM,?,-,-,2.6µM,-
COc1ccc(-c2nc(C3CCCCC3)no2)cc1OC,-,16µM,-,-,-,-
CCc1nc2ccc(C(=O)NCCc3ccc(OC)c(OC)c3)cc2nc1CC,23µM,-,-,-,16µM,-
CCOc1ccc(C(=O)NC(=S)Nc2ccccc2N2CCCCC2)cc1[N+](=O)[O-],?,-,-,-,18µM,-
COc1ncc2nc(C)c(=O)n(C[C@H]3CCCO3)c2n1,-,.,.,.,-,.
C[C@@H](NCCc1ccc(O)cc1)[C@@H](O)c1ccc(O)cc1,-,-,-,-,-,?
Fc1cccc(Cc2c(-c3ccccc3)nc3c(Cl)cc(C(F)(F)F)cn23)c1,?,-,-,-,?,-
Cc1cccc(CCNC(=O)c2ccc3c(c2)nc2n3CCCCC2)c1,?,-,.,.,20.6µM,-
O=C(CSc1cc(Cl)ccc1Cl)Nc1ccc(N2CCOCC2)cc1,?,?,-,-,?,-
Cc1ccccc1OCC(=O)Nc1ccccc1C(=O)OCc1cc(=O)n2c(C)csc2n1,4.6µM,.,.,.,2.6µM,.
Cc1ccc(S(=O)(=O)Nc2cccc(-c3cn4cccc(C)c4n3)c2)cc1,?,-,.,.,?,-
CCCc1cc(=O)[nH]c(SCC(=O)Nc2cc(S(=O)(=O)N3CCOCC3)ccc2Cl)n1,-,-,?,?,-,-
CCOc1ccc(CN2CCN(C(=O)c3cccc4ccccc34)CC2)cc1,?,-,?,?,?,-
COc1cc(-c2nc(-c3ccccc3)c(-c3ccc(Br)cc3)[nH]2)cc(OC)c1O,?,-,.,.,?,-
Cc1ccccc1CCNC(=O)c1cc(C2CC2)nc2c1cnn2C(C)C,?,?,-,-,21µM,-
